Laboratory results from the supplement of paper PMC3334620.
Whole data set: some 33,000 sequences, median “E-score (-0.5 to 0.5)” near -0.015, cut for the highest 2% near 0.3. The sample holds the highest values, similar sequences and a random draw of the others, so the mix is not that of the screen.

Target: T1, Abf1 (UniProt P14164)
T1 sequence: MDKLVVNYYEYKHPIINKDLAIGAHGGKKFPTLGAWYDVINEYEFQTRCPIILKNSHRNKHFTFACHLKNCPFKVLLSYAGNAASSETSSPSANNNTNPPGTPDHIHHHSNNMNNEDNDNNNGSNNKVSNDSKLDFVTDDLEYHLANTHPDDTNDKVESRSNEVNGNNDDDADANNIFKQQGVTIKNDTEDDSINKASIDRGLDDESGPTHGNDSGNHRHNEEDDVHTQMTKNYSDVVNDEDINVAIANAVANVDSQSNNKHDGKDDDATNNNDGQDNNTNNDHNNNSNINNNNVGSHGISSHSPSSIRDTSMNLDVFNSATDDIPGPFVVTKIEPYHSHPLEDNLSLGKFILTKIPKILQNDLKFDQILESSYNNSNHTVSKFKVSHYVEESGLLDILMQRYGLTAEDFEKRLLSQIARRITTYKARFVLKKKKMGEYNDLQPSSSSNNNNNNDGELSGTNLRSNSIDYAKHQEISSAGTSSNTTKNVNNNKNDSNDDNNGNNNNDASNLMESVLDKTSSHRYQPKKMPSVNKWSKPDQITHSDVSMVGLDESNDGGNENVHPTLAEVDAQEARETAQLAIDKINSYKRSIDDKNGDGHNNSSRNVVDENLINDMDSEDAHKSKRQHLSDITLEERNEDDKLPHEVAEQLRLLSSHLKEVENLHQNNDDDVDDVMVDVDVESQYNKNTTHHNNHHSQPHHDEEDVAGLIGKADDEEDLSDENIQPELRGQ
Assay: PBM E-score (8-mer binding enrichment) (E-score (-0.5 to 0.5)); higher = stronger / more preferred TF binding
Conditions: protein concentration: 200 nM; construct: GST-full length
Procedure: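 Universal 'all 10-mer' protein binding microarrays (Agilent AMADID 015681) probed with GST-tagged S. cerevisiae TFs (full-length or DBD) made by in vitro transcription/translation (PURExpress), about 100-200 nM. Bound TF was detected with fluorescent anti-GST. Each ungapped 8-mer (which stands for itself and its reverse complement) is scored by the PBM enrichment score (E-score), a modified Wilcoxon-Mann-Whitney statistic from -0.5 to +0.5, computed with the Universal PBM Analysis Suite. Scale: above 0.35 generally sequence-specific binding.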

First: AGGGTGAA
Second: AAAGTGAG
The “PBM E-score” value of the first is lower: -0.209 for the first, 0.2 for the second.

First: AGGGTGAT
Second: AACGTGAA
The “PBM E-score” value of the first is higher: 0.335 for the first, 0.057 for the second.

Going from AAAGTGGC to AACGTGAG, the “PBM E-score” value rises from -0.118 to 0.0297.

Compared with AGGGTGAG, AAAGTGAC is higher in “PBM E-score” value: -0.102 for the first, 0.343 for the second.

Compared with CCCCAGGA, TAGTTCAA is higher in “PBM E-score” value: -0.301 for the first, -0.0129 for the second.

Compared with AACAGCAC, CACCCTGG is lower in “PBM E-score” value: -0.13 for the first, -0.33 for the second.

Compared with ATAGGCTC, CCAAACCG is higher in “PBM E-score” value: -0.0801 for the first, -0.0285 for the second.

First: AAGGACCC
Second: ACATCCTA
The “PBM E-score” value of the first is lower: -0.134 for the first, 0.0617 for the second.

Compared with AATTCTCG, AGAGTGAT is higher in “PBM E-score” value: 0.162 for the first, 0.387 for the second.

First: GAAGTGAC
Second: GAAGTGAA
The “PBM E-score” value of the first is higher: 0.411 for the first, 0.064 for the second.

First: AGAGTGAG
Second: CAAGTGAC
The “PBM E-score” value of the first is lower: 0.0964 for the first, 0.242 for the second.

First: AGAGTGAA
Second: GTCCGGTA
The “PBM E-score” value of the first is lower: -0.0316 for the first, 0.00344 for the second.

Compared with CTCACGTA, AACTATAT is higher in “PBM E-score” value: -0.0341 for the first, 0.205 for the second.

First: AGTTATCG
Second: TATTATGA
The “PBM E-score” value of the first is higher: 0.223 for the first, 0.0866 for the second.

First: CATTATCC
Second: GGTTATCA
The “PBM E-score” value of the first is lower: 0.262 for the first, 0.272 for the second.

Going from CATTATCG to CATTATCA, the “PBM E-score” value rises from 0.0198 to 0.329.

First: TATTATCA
Second: TCTTATCA
The “PBM E-score” value of the first is higher: 0.34 for the first, 0.316 for the second.

First: ACTTATCA
Second: CCTTATCA
The “PBM E-score” value of the first is lower: 0.231 for the first, 0.236 for the second.

First: TATTATAA
Second: AGTTATCA
The “PBM E-score” value of the first is lower: 0.121 for the first, 0.302 for the second.

Going from GGGAGGCA to GGGGACGA, the “PBM E-score” value rises from -0.284 to 0.135.

First: AATTATCC
Second: AATTATCA
The “PBM E-score” value of the first is lower: 0.0502 for the first, 0.34 for the second.

First: GATTATTA
Second: GATTATCC
The “PBM E-score” value of the first is lower: 0.0366 for the first, 0.152 for the second.

Compared with AATTATCG, GATTATCA is higher in “PBM E-score” value: 0.178 for the first, 0.302 for the second.

Compared with CATCCATA, CATGAACC is lower in “PBM E-score” value: 0.0978 for the first, -0.00224 for the second.

Going from GCCCGAGA to GACATTAA, the “PBM E-score” value rises from -0.194 to 0.227.

First: CTCATTAA
Second: ATCATTAG
The “PBM E-score” value of the first is lower: 0.148 for the first, 0.279 for the second.

First: ATCATTAA
Second: ATCATTAC
The “PBM E-score” value of the first is higher: 0.307 for the first, 0.262 for the second.

Going from GTCATTAA to CTAAGCGC, the “PBM E-score” value falls from 0.385 to -0.121.

First: CTTTGCAC
Second: ACCTTTAC
The “PBM E-score” value of the first is higher: 0.209 for the first, -0.0849 for the second.

Compared with CGTTCGAA, AGTTCGGG is lower in “PBM E-score” value: 0.311 for the first, 0.0167 for the second.

Compared with TGTTCGAA, CGTTCGTA is higher in “PBM E-score” value: -0.0208 for the first, 0.345 for the second.

Going from CGTTCGTC to CGTTCGGC, the “PBM E-score” value falls from 0.358 to 0.0205.

First: GGTTCGTA
Second: CGTTCGAC
The “PBM E-score” value of the first is higher: 0.14 for the first, 0.122 for the second.

First: AGTTCGTC
Second: AGTTCGTG
The “PBM E-score” value of the first is lower: 0.164 for the first, 0.326 for the second.

Compared with AGTTCGTA, ATTTCGTG is higher in “PBM E-score” value: 0.264 for the first, 0.288 for the second.

Going from ATAAGGAT to AGGGAAGC, the “PBM E-score” value falls from -0.00817 to -0.197.

Compared with CTGCTGGC, ATCGAAAA is higher in “PBM E-score” value: -0.25 for the first, 0.0388 for the second.

First: CTTCACGA
Second: GATCACGA
The “PBM E-score” value of the first is lower: 0.2 for the first, 0.301 for the second.

Compared with GATCACAC, GTTCACGA is higher in “PBM E-score” value: 0.118 for the first, 0.3 for the second.

First: GATCACGC
Second: GATCACAA
The “PBM E-score” value of the first is higher: 0.366 for the first, 0.26 for the second.

First: ATTCACGA
Second: CATCACGC
The “PBM E-score” value of the first is higher: 0.235 for the first, 0.191 for the second.

First: GCTCACGA
Second: ACACTCGA
The “PBM E-score” value of the first is higher: 0.125 for the first, -0.0221 for the second.

First: CGTCCATC
Second: GATACGGA
The “PBM E-score” value of the first is lower: 0.0706 for the first, 0.279 for the second.

First: AGGGTGGG
Second: CATTTGAG
The “PBM E-score” value of the first is lower: -0.0843 for the first, 0.0534 for the second.

First: CGCCAGAA
Second: CAGTCGGG
The “PBM E-score” value of the first is lower: -0.0306 for the first, 0.0146 for the second.

Going from GATAGCCA to GACAATCC, the “PBM E-score” value rises from -0.0722 to 0.0976.

Compared with GTACGAAA, ATACGAAC is lower in “PBM E-score” value: 0.376 for the first, 0.294 for the second.

First: GGACGAAC
Second: ACACGAAA
The “PBM E-score” value of the first is higher: 0.323 for the first, 0.288 for the second.

Going from GCACGAAC to AGACGAAC, the “PBM E-score” value falls from 0.269 to 0.24.

Compared with GTACGAAC, CTACGAAC is lower in “PBM E-score” value: 0.418 for the first, 0.275 for the second.

First: TTACGAAA
Second: CTACGAAA
The “PBM E-score” value of the first is higher: 0.279 for the first, 0.122 for the second.

First: GCACGAAA
Second: GAACGAAC
The “PBM E-score” value of the first is higher: 0.336 for the first, 0.121 for the second.

Compared with AAATCTAG, ATACTTGA is lower in “PBM E-score” value: 0.045 for the first, -0.0426 for the second.

First: AAGCACCC
Second: ATGGAAAA
The “PBM E-score” value of the first is lower: -0.201 for the first, 0.177 for the second.

Compared with GATTGAGA, CGTTAGTC is lower in “PBM E-score” value: 0.21 for the first, 0.00116 for the second.
